Assay results taken from the supplement of paper PMC8699584.
Where a name gives a salt, the structure may show the parent alone. ± gives the standard deviation of the averaged measurements.

Each compound was assayed on Mv4-11 (assay: cell viability relative to DMSO control (bortezomib = 0%); higher = less growth inhibition). Conditions: 10 nM; 72 h.
Outline: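 Acute myeloid leukemia cells were plated at 1000 cells per well in 50 µL onto a 679-compound library of approved and investigational agents in 384-well plates and exposed to a single 10 nM dose for 72 h, in duplicate. Cell viability was measured by CellTiter-Glo luminescence on an EnVision reader. Readings were scaled to percentages by per-plate linear regression, with DMSO-treated cells set at 100% and positive-control-treated cells at 0%.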
In the case of CC(C)(C)n1nc(Cc2cccc3ccccc23)c2c(N)ncnc21, the cell viability is reported as 106 ± 3%. Work on CONC(=O)c1ccccc1Nc1cc(Nc2cc(C)nn2C(C)C)ncc1Cl yielded a cell viability of 105 ± 1.3%. Cc1nc2ccc(-n3ncc(C(=O)c4cc5ccccc5[nH]4)c3N)cc2[nH]1 showed a cell viability of 110 ± 12%. In the case of O=C1NCCc2[nH]c(-c3ccncc3)cc21, the cell viability is reported as 115 ± 6.7%. In the case of CNc1nc(Nc2cn(C(C)(C)C#N)nc2C)ncc1C(F)(F)F, the cell viability is reported as 117 ± 11%. For COc1cc(Nc2ncc(F)c(Nc3ccc4c(n3)N(COP(=O)(O)O)C(=O)C(C)(C)O4)n2)cc(OC)c1OC [R788 (Fostamatinib) Disodium], the cell viability was 96.4 ± 10%. In the case of COc1cc(Nc2ncc(F)c(Nc3ccc4c(n3)NC(=O)C(C)(C)O4)n2)cc(OC)c1OC [R406 free base], the cell viability is reported as 105 ± 1.6%. Work on CO[C@@H]1[C@H](N(C)C(=O)c2ccccc2)C[C@H]2O[C@]1(C)n1c3ccccc3c3c4c(c5c6ccccc6n2c5c31)C(=O)NC4 [PKC-412(Midostaurin)] yielded a cell viability of 89 ± 22%. In the case of CC(C)(C)c1nc2c3cc[nH]c(=O)c3c3cc(F)ccc3c2[nH]1 [Pyridone 6], the cell viability is reported as 106 ± 7%. Compound COc1ccc2cc1Oc1ccc(cc1)C[C@H]1c3cc(c(OC)cc3CCN1C)Oc1c(O)c(OC)cc3c1[C@H](C2)N(C)CC3 [Fangchinoline] has a cell viability of 122 ± 9.6%. With COc1cc2ncnc(Nc3ccc(O)cc3)c2cc1OC the cell viability was 102 ± 7.1%. O=C(c1ccc(F)c(F)c1Nc1ccc(I)cc1F)N1CC(O)([C@@H]2CCCCN2)C1 [Cobimetinib] showed a cell viability of 103.3 ± 0.5%. Work on COc1ccc(Cl)cc1NC(=O)Nc1cc(C)nc2ccccc12 yielded a cell viability of 130 ± 17%. COc1ccc([C@@H]2OC[C@H]3[C@@H]2CO[C@@H]3c2ccc(O[C@@H]3O[C@H](CO)[C@@H](O)[C@H](O)[C@H]3O)c(OC)c2)cc1OC [Forsythin] showed a cell viability of 102 ± 6.1%. With Cc1cc(Nc2ncc(Cl)c(Nc3ccccc3S(=O)(=O)C(C)C)n2)c(OC(C)C)cc1C1CCNCC1 [LDK378(Ceritinib)] the cell viability was 103.8 ± 0.72%. C=CC(=O)Nc1cc2c(Nc3ccc(F)c(Cl)c3)ncnc2cc1OCCCN1CCOCC1 [Canertinib (hydrochloride)] gave a cell viability of 103 ± 7.2%. Compound COC(=O)Nc1nc2cc(C(=O)c3cccs3)ccc2[nH]1 [Nocodazole] has a cell viability of 105.5 ± 0.46%. With N#C/C(=C\c1ccc(O)c(O)c1)C(=O)Nc1ccccc1 the cell viability was 115 ± 17%. For CN1C/C=C/CCOc2cccc(c2)-c2ccnc(n2)Nc2cccc(c2)C1, the cell viability was 102 ± 22%. For O=C(Nc1cc(Oc2cc(F)c(NC(=O)C3(C(=O)Nc4ccc(F)cc4)CC3)cc2F)ccn1)C1CC1 [Altiratinib(DCC2701)], the cell viability was 120 ± 8.4%. Compound O=C(NCc1cccc(O)c1)c1cc2cc(F)ccc2[nH]1 has a cell viability of 114 ± 1.2%. With C[C@@H]1O[C@@H](Oc2c(-c3cc(O)c(O)c(O)c3)oc3cc(O)cc(O)c3c2=O)[C@H](O)[C@H](O)[C@H]1O [Myricetrin] the cell viability was 112 ± 35%. With COc1cc2ncnc(Sc3nnc(C)s3)c2cc1OC the cell viability was 115 ± 14%. Work on CC(C)=CCC[C@](C)(O[C@@H]1O[C@H](CO)[C@@H](O)[C@H](O)[C@H]1O)[C@H]1CC[C@]2(C)[C@@H]1[C@H](O)C[C@@H]1[C@@]3(C)CC[C@H](O)C(C)(C)[C@@H]3[C@@H](O[C@@H]3O[C@H](CO)[C@@H](O)[C@H](O)[C@H]3O[C@@H]3OC[C@@H](O)[C@H](O)[C@H]3O)C[C@]12C [Notoginsenoside R1] yielded a cell viability of 105 ± 7.3%. CC1(C)CC(=O)C2=C(C1)NC(=S)NC2c1cccc(O)c1 (stereo not given) [Dimethylenastron] was tested, and the cell viability was 109 ± 4.5%.
